Only a selection was taken, and hits are over-represented in it overall.
12-LOX inh: blocks human arachidonate 12S-lipoxygenase; AID 1671190; Potency, µM (titrated, usually from 108 µM), inactives show at the highest dose activity change, negative = inhibition, most hits filed as inhibitors; 580,000 tested, 1.1% active; purified 12hLO, xylenol orange hydroperoxide absorbance; also: potency is read from the fitted curve at half-maximal effect
Target sequence (P18054 whole entry, looked up): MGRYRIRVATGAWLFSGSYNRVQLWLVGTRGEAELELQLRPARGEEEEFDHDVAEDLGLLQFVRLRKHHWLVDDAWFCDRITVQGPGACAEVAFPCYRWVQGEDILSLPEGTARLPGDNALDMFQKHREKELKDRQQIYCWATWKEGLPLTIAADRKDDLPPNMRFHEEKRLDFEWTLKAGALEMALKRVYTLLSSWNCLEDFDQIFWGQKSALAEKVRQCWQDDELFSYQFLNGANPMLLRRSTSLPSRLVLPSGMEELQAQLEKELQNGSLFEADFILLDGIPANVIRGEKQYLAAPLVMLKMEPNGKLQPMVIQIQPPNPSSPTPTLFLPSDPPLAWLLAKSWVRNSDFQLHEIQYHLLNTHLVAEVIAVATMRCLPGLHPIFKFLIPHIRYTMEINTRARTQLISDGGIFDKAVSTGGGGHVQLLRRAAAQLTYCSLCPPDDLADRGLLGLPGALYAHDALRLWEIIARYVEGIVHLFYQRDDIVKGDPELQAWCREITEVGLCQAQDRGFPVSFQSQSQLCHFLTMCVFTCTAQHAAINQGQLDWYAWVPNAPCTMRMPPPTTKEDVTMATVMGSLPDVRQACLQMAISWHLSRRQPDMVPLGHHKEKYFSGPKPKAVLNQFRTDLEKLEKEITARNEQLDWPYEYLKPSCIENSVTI
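Purified human 12hLO (150 nM final) in 25 mM Hepes, 0.01% Triton X-100, pH 7.0 was preincubated 15 min at room temperature with compound. Then 40 uM arachidonic acid was added, 30 min. Hydroperoxide was read by Fe-XO absorbance ratio 573/405 nm.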
HT1080 IDH1KD tx: kills HT-1080 cells with IDH1 knockdown; HT-1080 IDH1 knockdown viability, ATP luminescence, 48 h; 360,000 tested, 2% active; Potency, µM (series often up to 46.1 µM), for inactives: at the top dose activity, negative = toxicity, most hits filed as cytotoxic;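 also: potency is read from the fitted curve at half-maximal effect; 0% = DMSO wells and -100% = cell-free medium wells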
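Cytotoxicity counter-line: IDH1KD HT-1080, 48 h, CellTiter-Glo. Curves classed by r2, magnitude and activity.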
TDP1 cell noCPT: qHTS for Inhibitors of human tyrosyl-DNA phosphodiesterase 1 (TDP1): qHTS in cells in absence of CPT. DT40 Tdp1-/- hTDP1 cells, no CPT, ATP luminescence, 48 h. Potency, µM (series often up to 46.2 µM), for the others: top-dose activity change, negative = growth inhibition, hits mostly inhibitors. 420,000 tested, 15% active. AID 686978, 2013; also: potency is read from the fitted curve at half-maximal effect; nearly all actives have a fitted effect of over 55% in size
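Compound effects on proliferation are scored in DT40 Tdp1-/-;hTDP1 cells in the absence of CPT. ATP levels (CellTiter-Glo luminescence) are recorded after a ≥48 hr, 37 °C incubation.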
DT40 TDP1 CPT: growth inhibition of DT40 Tdp1-/-;hTDP1 cells with camptothecin (screen for TDP1 inhibitors); chicken DT40 Tdp1-/-;hTDP1 cells + 20 nM CPT, ATP luminescence, 48 h; Potency, µM (doses to about 46.2 µM), for inactives: at the top dose activity change, negative = growth inhibition, most hits filed as inhibitors; 420,000 tested, 12% active; AID 686979; also: potency is read from the fitted curve at half-maximal effect; nearly all actives have a fitted effect of over 55% in size
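Chicken DT40 Tdp1-/- cells stably complemented with human TDP1 were seeded at 400 cells/well in medium containing 20 nM camptothecin, exposed to pin-transferred compounds, and grown at 37 °C for at least 48 hr. Viability was read as ATP luminescence.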
HT1080-NT tox: kills 2HG-producing HT-1080-NT fibrosarcoma cells. 360,000 tested, 1.6% active. Potency, µM (highest dose often 46.1 µM), inactives show at the top dose activity, negative = less viability, usual class: cytotoxic. AID 686970. HT-1080-NT fibrosarcoma viability, CellTiter-Glo ATP luminescence, 48 h;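 also: NT is the 2HG producing partner of a matched IDH1 knockdown line; potency is read from the fitted curve at half-maximal effect; 0% = DMSO-treated cells and -100% = media-only wells without cells; nearly all actives have a fitted effect of over 55% in size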
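HT-1080-NT fibrosarcoma cells (2HG-overproducing), 750 cells/well in RPMI with 5% FBS, dosed after 2 h and incubated 48 h at 37C. CellTiter-Glo luminescence normalized to DMSO and no-cell wells; concentration-response curves fitted and classed.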
IL-1B inflam inh: blocks inflammasome-driven IL-1 beta release. THP-1 LPS/ATP IL-1B secretion, AlphaLISA, 16 h; stronger effect = lower value. activity change, % at 57.5 µM. 360,000 tested, 4.7% active; in the data active = activity change below about -50%; inconclusive = mostly about -30% to -49%
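THP-1 cells pretreated 1 hr with compounds (up to 57.5 uM final), then stimulated with LPS (250 ng/mL final) plus ATP (1.25 mM final); secreted IL-1B measured by AlphaLISA after 16 hr, decreased signal indicating inhibition.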
* marks the source's active call; other numbers are inactive results; i = inactive; ? = inconclusive; . = no result shown; ! = not confirmed by another sample; [ ] = remark or other dose. Unless noted, calls follow the shape of the dose curve; as a rule, active = well fitted curve in the direction sought with a large enough effect; inconclusive = small, poorly fitted or top-dose-only effect, or another doubt; inactive = no such curve, though single readings can be large; an effect the other way counts as inactive or inconclusive. Unless noted, % is scaled to controls: 0 for no effect and ±100 for the full control effect.

SMILES	12-LOX inh	HT1080 IDH1KD tx	TDP1 cell noCPT	DT40 TDP1 CPT	HT1080-NT tox	IL-1B inflam inh
CC(=O)N1CCC2(CC1)OC(=O)C(C)=C2C(=O)NCCN1CCCC1	7%	.	.	.	.	.
CN(C)CCN(C(=O)c1ccc2c(c1)OCCO2)c1nc2cc3c(cc2s1)OCO3	.	-5%	-12%	-10%	-3%	-54*
CCc1c(C)sc2c1CCN(C(=O)Nc1ccccc1C(=O)OC)C2c1ccc(OC)cc1 (configuration not stated)	-15%	.	?	?	.	.
O=C(c1cnc(Cc2c[nH]c3ccccc23)c(I)c1)N1CCN(Cc2ccccc2)CC1	-8%	.	.	.	.	.
Cc1ccc(/C=N/NS(=O)(=O)c2ccc(C)c([N+](=O)[O-])c2)o1	-17%	.	.	.	.	.
Cc1cc(C)c2oc(=O)cc(CN3CCN(C)CC3)c2c1	-2%	.	.	.	.	.
CCOC(=O)c1cc(-c2ccccc2)n(CCC(=O)NCCc2ccc(C)cc2)c1C	-32%	.	8.2µM*	15µM*	.	.
Cc1ccc(-n2cc(CNC(C)c3cnn(C)c3C)c(-c3ccc(F)cc3)n2)cc1 (configuration not stated)	11%	1%	2.9µM*	5.2µM*	1%	?
O=C(NCCCN1CCCC1=O)c1ccc2c(=O)n(Cc3ccco3)c(=S)[nH]c2c1	-26%	0%	?	16µM*	1%	7
Clc1ccc(-c2csc3ncnc(NCCN4CCOCC4)c23)cc1	-3%	-27%	13µM*	18µM*	?	-7
CCN(CC)CC(=O)Nc1ccc(-c2nc3cc(NC(=O)CN(CC)CC)ccc3o2)cc1	0%	-3%	18µM*	21µM*	-3%	-13
COC(=O)C1(Cc2cc(-c3ccc(OC)cc3OC)no2)CCN(C(=O)OC(C)(C)C)CC1	-3%	7%	21µM*	?	0%	6
COc1ccc(C2=NOC3(CCCN(C(=O)Cc4ccccc4)C3)C2)cc1 (configuration not stated)	-1%[6.33 µM]	.	.	.	.	.
CC(=O)Nc1ccc(NC(=O)COc2ccc3c(=O)c(-c4ccccc4)c(C)oc3c2)cc1	3%	.	.	.	.	.
CCc1nc(N2CCCC(C)C2)c2oc3ccccc3c2n1 (configuration not stated)	0%	?	?	?	?	1
CN(Cc1cccc(C(F)(F)F)c1)C(=O)C1CCC(=O)N(CC2CCCCC2)C1 (configuration not stated)	48%	0%	16µM*	?	-3%	-16
CC(=O)N1CCc2cc(S(=O)(=O)Nc3cccc(C(F)(F)F)c3)ccc21	0%	?	21µM*	18µM*	-6%	-4
Cc1csc(NC(=O)CSc2nc3ccccc3[nH]2)n1	1%	.	.	.	.	.
Cc1ccccc1Cn1c(C)c(C(=O)N(C)Cc2ccc(F)cc2)sc1=O	-20%	5%	18µM*	?	9%	-19
CN(c1ccc(F)cc1)S(=O)(=O)N1CCCC(C(=O)NCc2cccc(Br)c2)C1 (configuration not stated)	-8%	.	12µM*	15µM*	.	.
CCOC(=O)/C(C#N)=C1\C(=O)N(Cc2ccccc2)c2ccccc21	?	-2%	9.2µM*	9.2µM*	-8%	-5
C#CCN(C)Cc1nc(C2(O)CCN(C(=O)c3ccccc3)CC2)cs1	29%[176 µM]	.	.	.	.	.
Cc1cc(C(=O)N2CCN(C(c3ccccc3)c3ccccc3)CC2)on1	12%	-6%	23µM*	8.2µM*	-7%	-17
COc1ccc(CCN(C)C(=O)C2CCCN(C3CCN(Cc4ccccc4)CC3)C2)cc1OC (configuration not stated)	0.32µM*!	-2%	-28%	?	-9%	-11
Cc1ccc(-n2ncc(C(=O)NCc3ccco3)c2C2CCN(C(=O)OC(C)(C)C)CC2)cc1	-4%	.	18µM*	18µM*	.	.
SMILES	12-LOX inh	HT1080 IDH1KD tx	TDP1 cell noCPT	DT40 TDP1 CPT	HT1080-NT tox	IL-1B inflam inh
COc1ccc(-c2cn3nc(N4CCCC(C(=O)NCc5ccccc5OC)C4)sc3n2)cc1 (configuration not stated)	-21%	.	?	18µM*	.	.
NC(=O)NN=C1CC2CC1C1C=CCC21 (configuration not stated)	-1%	0%	-26%	-2%	-4%	0
CC1CCCN(Cc2ccc(CNC(=O)N3CCC(C#N)CC3)cc2)C1 (configuration not stated)	21%	.	.	.	.	.
CCn1c(/N=C/c2ccccc2NS(=O)(=O)c2ccc(C)cc2)nc2ccccc21	.	-11%	?	29µM*	-16%	-10
COCC1CCN(C(=O)c2cc(COc3ccc(C)c(C)c3)on2)C1 (configuration not stated)	0%	19%	-11%	-25%	14%	i
CC1(C)CC(=O)C2=C(C1)NC(Nc1nc3ccccc3o1)=NC2c1ccccc1Cl (configuration not stated)	33%	.	7.1µM*	5.6µM*	.	.
O=C(/C=C/c1ccccc1)c1ccc(O)cc1O	.	.	16µM*	?	.	.
Cc1cc(SCC(=O)N(CCC#N)c2ccc(F)cc2)nc2ccccc12	36%	.	.	.	.	.
CCCCN(C(=O)c1ccc(S(=O)(=O)N(C)C)cc1)c1nc2ccccc2s1	0%	1%	2%	-8%	4%	15
Cc1cccc(CNC(=O)C2CCN(c3nnc(-n4c(C)ccc4C)s3)CC2)c1	-4%	.	16µM*	?	.	.
CC1Cc2ccccc2N1C(=O)CSc1nnc(-c2ccccc2)c(-c2ccccc2)n1 (configuration not stated)	1%	-9%	?	21µM*	-20%	?
Cc1ccc(-c2nnc(NCc3nc4ccccc4[nH]3)c3ccccc23)cc1S(=O)(=O)N1CCOCC1	.	-5%	10µM*	15µM*	-3%	-9
COc1cccc(-c2nc(-c3ccc4c(c3)-c3ccccc3S4(=O)=O)c(-c3ccccc3)[nH]2)c1OC	0%	-4%	4.1µM*	7.3µM*	-5%	-25
O/N=C/c1cn(-c2ccccc2)nc1-c1ccc(-c2ccccc2)cc1	-6%	.	.	.	.	.
CCOc1ccc(C(=O)Nc2ccc3oc(-c4ccncc4)nc3c2)cc1	?	.	-29%	-21%	.	.
COC(C)CC(=O)NCc1cccc(C#N)c1 (configuration not stated)	-36%	.	.	.	.	.
Cc1ccc(C(=O)C[n+]2ccc3ccccc3c2)cc1	-9%	-11%	15µM*	?	-3%	20
COc1ccc(C(=O)CCS(=O)(=O)c2ccc(C)cc2)cc1OC	-64%	?	3.3µM*	3.7µM*	-6%	-82*
CC1CN(Cc2nc3c(c(=O)n(C)c(=O)n3C)n2CCc2ccccc2)CC(C)O1 (configuration not stated)	-4%	2%	-6%	-19%	1%	-22
NNC(=O)c1nc[nH]c1C(=O)Nc1ccccc1[N+](=O)[O-]	-4%	-10%	?	1%	-25%	18

Screening data as filed in PubChem.
